Assay results taken from PubChem BioAssay (Tox21).
Records with an inconclusive call do not appear. A number with no mark means an inactive call. Active and inactive are the calls of the source. The call rests on the fitted dose curve.

Target: Retinoic acid receptor RXR-alpha (Homo sapiens) (UniProt P19793)
Experiment: qHTS assay to identify small molecule agonists of the RXR signaling pathway (AID 1159527); further: nearly all actives have a fitted effect of over 35% in size
Conditions: HEK293T RXRa-UAS-bla, beta-lactamase ratio, 16 h; series mostly up to 76.8 µM; activation: at the top concentration
From the text: U.S. Tox21 Program National Center for Advancing Translational Sciences [NCATS] NIH Chemical Genomics Center [NCGC] U.S. Environmental Protection Agency [EPA] National Institutes of Environmental Health Sciences [NIEHS] National Toxicology Program [NTP] U.S. Food and Drug Administration [FDA] Tox21 Assay Overview: The Retinoid X receptor (RXR), a nuclear hormone receptor expressed in liver, spleen, placenta, epidermis, central nervous system. These receptors are able to form homo and heterodimers with other nuclear receptors and due to this heterodimerizing ability, RXR functions as master regulators producing diverse physiological effects. Three subtypes of RXR exist; alpha, beta and gamma. Retinoid X receptor alpha (RXR-alpha) has potential roles in metabolic signaling pathways, skin alopecia, dermal cysts, cardiac development, insulin sensitization etc. Therefore screening environmental chemicals on RXR-alpha signaling can be used for the studies focused on such therapeutic applications. For quantification of RXR-alpha ligands signaling, GeneBLAzer RXR alpha-UAS-bla HEK 293T (Life Technologies, Carlsbad, CA) cells containing a beta-lactamase reporter-gene under control of Retinoid X receptor-alpha response element were used to screen Tox21 10K library.
Tox21 Assay Protocol Summary: RXR-alpha HEK 293T cells were dispensed at 2,000 cells/6 uL of assay medium containing 2% charcoal-stripped FBS using a Multidrop Combi (ThermoFisher Scientific, Waltham, MA) dispenser. The assay was performed in black wall/clear-bottom 1536-well plates (Greiner Bio-One North America Inc. Monroe, NC). 9-cis retinoic acid was used as a positive control in the agonist mode screen. After the assay plates were incubated at 37 C and 5% CO2 for 5 hr, 23 nL of compounds dissolved in DMSO, positive controls or DMSO only were transferred to the assay plate by a Pintool station (Kalypsys, San Diego, CA). The assay plates were incubated at 37 C and 5% CO2 for 16 hr. One uL of LiveBLAzer B/G FRET substrate (Life Technologies) was added using a Flying Reagent Dispenser (Aurora Discovery, San Diego, CA) and the plates were incubated at room temperature for 2 hr. Fluorescence intensity (405 nm excitation, 460/530 nm emission) was measured using an Envision plate reader (PerkinElmer, Shelton, CT).
On the % scale 0 is the no-effect control and ±100 the full control effect; potency means the concentration at half of the fitted maximal effect.

Sequence of Retinoic acid receptor RXR-alpha (Homo sapiens) (P19793 whole entry, looked up): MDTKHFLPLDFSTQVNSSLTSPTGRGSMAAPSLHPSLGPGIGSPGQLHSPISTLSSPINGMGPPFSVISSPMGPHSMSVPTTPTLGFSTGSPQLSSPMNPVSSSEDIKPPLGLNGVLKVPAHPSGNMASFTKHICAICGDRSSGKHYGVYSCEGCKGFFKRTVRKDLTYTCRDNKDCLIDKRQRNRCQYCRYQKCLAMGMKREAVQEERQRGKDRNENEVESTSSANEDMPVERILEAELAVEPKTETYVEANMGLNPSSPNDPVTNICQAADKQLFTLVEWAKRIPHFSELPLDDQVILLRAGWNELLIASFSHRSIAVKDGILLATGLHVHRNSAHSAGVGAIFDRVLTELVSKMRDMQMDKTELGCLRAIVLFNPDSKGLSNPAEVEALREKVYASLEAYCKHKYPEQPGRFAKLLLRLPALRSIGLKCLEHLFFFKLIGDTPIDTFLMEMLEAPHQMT

Structure (SMILES) | activation | Potency
Cc1ncc(CSSCc2cnc(C)c(O)c2CO)c(CO)c1O | 3.97% [at 35.3 µM] | 
Cc1c(C)n(CCN(C)C)c2ccc(C(=O)OCCN(C)C)cc12 | -8.27% [at 35.3 µM] | 
CCCc1ccccc1O | 3.69% | 
CCCCCCCCCCCCCCCCCCOCC(O)CO (stereo not given) | 0.891% [at 35.3 µM] | 
COc1nc(C)nc(N)n1 | 11.2% | 
Oc1cc(O)c2c(c1)O[C@H](c1ccc(O)c(O)c1)[C@H](O)C2 | 10.7% [at 35.3 µM] | 
Nc1[nH]c(=O)ncc1F | 8.65% [at 35.3 µM] | 
CO[Si](OC)(OC)OC | 0.893% | 
CC1=CCC2C(C1)C2(C)C (stereo not given) | -7% | 
CC(C)(C)OC(=O)N1C[C@@H](F)C[C@H]1C(=O)O | 1.13% | 
Cc1cc(C)cc(OCC2CNC(=O)O2)c1 (stereo not given) | 11.1% [at 35.3 µM] | 
COc1ccc(NC(C)=O)cc1 | -7.62% | 
CC(=O)O[C@H](CC(=O)[O-])C[N+](C)(C)C | -0.2% | 
C[C@H](O)C(=O)Nc1c(I)c(C(=O)NC(CO)CO)c(I)c(C(=O)NC(CO)CO)c1I | 2.49% [at 35.3 µM] | 
Cc1ccccc1C(=O)O | 0.0419% | 
CC/C=C\C#N | 16.1% | 
Nc1ccc2cc(S(=O)(=O)O)ccc2c1 | -6.48% | 
C=C(C)C(=O)NCCCN(C)C | 4.6% | 
CCN1CCCC(OC(=O)C(c2ccccc2)c2ccccc2)C1 (stereo not given) | -10.5% [at 35.3 µM] | 
OC/C=C/c1ccccc1 | -10.6% | 

Structure (SMILES) | activation | Potency
O=[N+]([O-])c1ccc(CCO)cc1 | 2.59% | 
CC(C)c1cccc(O)c1 | 4.42% | 
CCN1CCCC1CNC(=O)c1cc(S(N)(=O)=O)ccc1OC (stereo not given) |  | 43.6 µM (active)
NS(=O)(=O)c1cc2c(cc1Cl)NC(CSCc1ccccc1)=NS2(=O)=O | 14.9% [at 35.3 µM] | 
CC(C)=CCC/C(C)=C/C(=O)O | 0.817% | 
O=C1OC(=O)c2cc([N+](=O)[O-])ccc21 | 14.6% | 
O=C(O)C1CCC1 | 7.05% [at 35.3 µM] | 
NCCNC(=O)c1ccc(Cl)cn1 | 8.37% [at 35.3 µM] | 
Nc1ccn(C2CO[C@H](CO)O2)c(=O)n1 (stereo not given in full) | 11.4% [at 35.3 µM] | 
CC12CCC(CC1=O)C2(C)C (stereo not given) | 8.19% | 
C=CC(=O)OCCCCCC | 1.23% | 
CSc1nc(NC2CC2)nc(NC(C)(C)C)n1 | -3.15% | 
N#CC1(O)CCCCC1 | 7.91% | 
O=S(=O)(c1cccc2cnccc12)N1CCCNCC1 | -14% [at 35.3 µM] | 
CC1(C)SC(C)(C)SC(C)(C)S1 | -0.911% | 
CC(C)[C@H](N)C(=O)OCCOCn1cnc2c(=O)[nH]c(N)nc21 | -0.195% [at 35.3 µM] | 
CCCC(=O)O[C@]1(C(=O)CCl)[C@@H](C)C[C@H]2[C@@H]3CCC4=CC(=O)C=C[C@]4(C)[C@@]3(F)C(=O)C[C@@]21C | -13.1% [at 35.3 µM] | 
COc1cc(C(=O)N2CCOCC2)cc(OC)c1OC | 7.7% [at 35.3 µM] | 
C=CCOc1nc(OCC=C)nc(OCC=C)n1 | 0.597% | 
OCc1ccccn1 | 6.91% [at 35.3 µM] | 
